About 1,500 (3.8%) of roughly 39,000 compounds were called active. Many of the other results were omitted from the sample, so actives are more common in it than they were.
System: HSkMC (human skeletal muscle cells)
Assay: cytotoxicity call (relative viability < 0.9)
Conditions: 10 µM

SMILES | cytotoxicity call
O=C1CCCNc2ccc(Cl)cc21 | inactive
C[C@@H]1CN([C@H](C)CO)C(=O)c2cc(NC(=O)c3ccncc3)ccc2O[C@@H](C)CCCCO[C@@H]1CN(C)S(=O)(=O)c1ccc(Cl)cc1 | inactive
Cc1ccc(S(=O)(=O)Nc2ccc3c(c2)C(=O)N([C@H](C)CO)C[C@@H](C)[C@H](CN(C)Cc2ccc(Oc4ccccc4)cc2)O3)cc1 | active
COCC#Cc1cnc2c(c1)C(=O)N([C@H](C)CO)C[C@H](C)[C@@H](CN(C)C(=O)Nc1ccccc1OC)O2 | inactive
C=CC[C@@H](CC(=O)N(CCO)Cc1ccccc1)C(=O)N[C@@H](COC(=O)[C@@H](CC=C)Cc1ccc(F)cc1)Cc1c[nH]c2ccccc12 | active
CC(C)C[C@H](NC(=O)[C@@H](Cc1c[nH]c2ccccc12)NC(=O)[C@H](Cc1ccc(O)cc1)NC(=O)[C@H](CO)NC(=O)[C@H](Cc1c[nH]c2ccccc12)NC(=O)[C@H](Cc1cnc[nH]1)NC(=O)[C@@H]1CCC(=O)N1)C(=O)N[C@@H](CCCNC(=N)N)C(=O)N1CCC[C@H]1C(=O)NCC(N)=O | inactive
C[C@H]1CN([C@@H](C)CO)C(=O)Cc2cc(NS(=O)(=O)c3ccccc3)ccc2O[C@@H]1CN(C)Cc1ccc(Oc2ccccc2)cc1 | active
C[C@@H]1CCCCO[C@H](CN(C)Cc2ccc3c(c2)OCO3)[C@H](C)CN([C@@H](C)CO)C(=O)c2cc(NC(=O)Nc3ccc4c(c3)OCO4)ccc2O1 | active
Nc1ncnc(Cl)c1N | inactive
C[C@@H]1CCCCO[C@@H](CN(C)Cc2ccncc2)[C@H](C)CN([C@@H](C)CO)C(=O)c2cc(NC(=O)CCC(F)(F)F)ccc2O1 | inactive
C[C@H](CO)N1C[C@H](C)[C@H](CN(C)S(=O)(=O)c2ccc(Cl)cc2)Oc2ccc(NC(=O)Nc3ccc(C(F)(F)F)cc3)cc2CC1=O | active
COc1ccc(CN(C)C[C@@H]2OCCCC[C@@H](C)Oc3ccc(NC(=O)Nc4cccc5ccccc45)cc3C(=O)N([C@@H](C)CO)C[C@H]2C)cc1 | active
COc1ccc(S(=O)(=O)Nc2ccc3c(c2)C(=O)N([C@@H](C)CO)C[C@@H](C)[C@H](CN(C)Cc2ccc(C(F)(F)F)cc2)OCCCC[C@H](C)O3)cc1 | active
COc1ccc(NC(=O)Nc2ccc3c(c2)CC(=O)N([C@@H](C)CO)C[C@H](C)[C@@H](CN(C)Cc2ccc(Cl)c(Cl)c2)O3)cc1 | inactive
COc1ccc(CN(C)C[C@H]2OCCCC[C@H](C)Oc3ccc(NC(=O)NC(C)C)cc3C(=O)N([C@H](C)CO)C[C@H]2C)cc1 | inactive
O=C(C[C@@H]1C=C[C@H](NC(=O)Nc2ccc3c(c2)OCO3)[C@H](CO)O1)NCCCN1CCOCC1 | inactive
C[C@H](CO)N1C[C@H](C)[C@@H](CN(C)Cc2ccc(C(=O)O)cc2)Oc2ccc(NC(=O)Nc3ccc(C(F)(F)F)cc3)cc2CC1=O | inactive
C[C@@H]1CN([C@@H](C)CO)C(=O)Cc2cc(NC(=O)NC3CCCCC3)ccc2O[C@@H]1CN(C)Cc1ccc(Cl)c(Cl)c1 | inactive

SMILES | cytotoxicity call
c1ccc2c(c1)-c1ccc3ccc4cccc5cc-2c1c3c45 | inactive
COc1ccc(NC(=O)N(C)C[C@@H]2Oc3ccc(NS(=O)(=O)c4c(C)noc4C)cc3CC(=O)N([C@@H](C)CO)C[C@H]2C)cc1 | inactive
C[C@H]1CN([C@@H](C)CO)C(=O)c2cc(NS(=O)(=O)c3ccc(Cl)cc3)ccc2O[C@@H]1CN(C)Cc1ccc(Cl)c(Cl)c1 | active
C[C@H](CO)N1C[C@H](C)[C@@H](CN(C)S(C)(=O)=O)Oc2ccc(NC(=O)Nc3ccc(C(F)(F)F)cc3)cc2CC1=O | inactive
CC[N+](C)(CC)Cc1ccccc1 | inactive
C[C@@H]1CN([C@@H](C)CO)C(=O)Cc2cc(NC(=O)Cc3ccccc3)ccc2O[C@@H]1CN(C)Cc1ccc(Cl)c(Cl)c1 | active
C[C@@H](Nc1nc(=O)cc(F)[nH]1)C(=O)O | inactive
COc1ccc(S(=O)(=O)Nc2ccc3c(c2)CC(=O)N([C@@H](C)CO)C[C@H](C)[C@H](CN(C)S(=O)(=O)c2ccc(F)cc2)O3)cc1 | inactive
O=C(OC[C@H]1O[C@@H](OC(=O)c2cc(O)c(O)c(O)c2)[C@H](O)[C@@H](OC(=O)c2cc(O)c(O)c(O)c2)[C@@H]1O)c1cc(O)c(O)c(O)c1 | inactive
C[C@H]1CN([C@@H](C)CO)C(=O)c2c(c3ccccc3n2C)-c2ccccc2CO[C@H]1CN(C)C(=O)Nc1ccccc1C(F)(F)F | inactive
NC(=S)c1cnccn1 | inactive
C[C@@H]1CN([C@@H](C)CO)C(=O)c2cccc(NC(=O)c3cnccn3)c2O[C@@H]1CN(C)S(=O)(=O)c1ccccc1 | inactive
COc1ccc([Si](C)(C)[C@@H]2[C@@H](CC(=O)N3Cc4ccccc4C[C@H]3CO)O[C@]3(C(=O)N(Cc4ccc(I)cc4)c4ccccc43)[C@H]2C)cc1 | inactive
C[C@H]1CN([C@@H](C)CO)C(=O)c2cc(NC(=O)Nc3ccc(C(F)(F)F)cc3)ccc2O[C@@H]1CN(C)Cc1ccc(C(=O)Nc2ccccc2N)cc1 | inactive
C[C@@H]1CN([C@H](C)CO)C(=O)c2cc(NC(=O)NC3CCCCC3)ccc2O[C@H]1CN(C)Cc1ccc(-c2ccccc2)cc1 | inactive
C[C@@H]1CCCCO[C@H](CN(C)C(=O)Nc2ccc(F)cc2)[C@@H](C)CN([C@@H](C)CO)C(=O)c2cc(NC(=O)c3ccccc3)ccc2O1 | inactive
COC(=O)C1=C(C)NC(C)=C(C(=O)OCCCN2CCC(c3ccccc3)(c3ccccc3)CC2)[C@H]1c1cccc([N+](=O)[O-])c1 | active
C[C@@H]1CN([C@@H](C)CO)S(=O)(=O)c2ccc(C#CC3(O)CCCC3)cc2O[C@@H]1CN(C)C(=O)Cc1cccnc1 | inactive
